These results are taken from PubChem BioAssay.

Each structure is given as a SMILES string. The source made the active and inactive calls. Unless noted, no rule for the calls is given here.

Assay [1] concerns XIP peptide (Xip251-270) binding. Nature of the assay: small-molecule binders of XIP peptide, primary screen, biochemical, small-molecule microarray, fluorescence 635/667 nm, 0.1 µg/mL protein (AID 1182). The note with it: fluorescent protein binding, 635 nm, higher = more signal, called active from +8 up or from −8 down.
A further assay relates to XIP peptide (Xip251-270). The experiment in a line: small-molecule binders of XIP peptide, primary screen, biochemical, small-molecule microarray, fluorescence 635/667 nm, 0.5 µg/mL protein (AID 1183). The note with it: small-molecule microarray binding, fluorescence 635 nm; higher = more signal.
A short description of assay [2]: Plasmodium falciparum growth inhibition, primary screen, strain 3D7, DAPI fluorescence, 100 nL (AID 1184).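 Also: parasites grown inside human red blood cells in medium with human serum.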 The note with it: P. falciparum 3D7 growth, 3 d, higher = more signal.
Assay [3] concerns the target Homeobox protein Hox-A13 (Mus musculus) (UniProt Q62424). Nature of the assay: inhibitors of HoxA13-DNA binding, primary screen, biochemical, fluorescence polarization, labeled oligonucleotide (AID 1185). The note with it: 15 min, higher = more signal, called active from +8 up or from −8 down. (In general: In fluorescence polarisation assays a small probe gives low polarisation when free and higher when bound to something large.)

Assay [4] can be described thus: inhibitors of hydroxyurea-induced Chk1 phosphorylation, primary screen, imaging, HeLa, phospho-Chk1 antibody, percent positive cells (AID 1186). The note with it: hydroxyurea-induced phospho-Chk1 immunofluorescence imaging, higher = more signal.
A short description of assay [5]: inhibitors of hydroxyurea-induced Chk1 phosphorylation, primary screen, imaging, HeLa, phospho-Chk1 nuclear intensity (AID 1187). The note with it: hydroxyurea-induced phospho-Chk1 immunofluorescence imaging, higher = more signal.

Chain of Homeobox protein Hox-A13 (Mus musculus) (Q62424 whole entry, looked up): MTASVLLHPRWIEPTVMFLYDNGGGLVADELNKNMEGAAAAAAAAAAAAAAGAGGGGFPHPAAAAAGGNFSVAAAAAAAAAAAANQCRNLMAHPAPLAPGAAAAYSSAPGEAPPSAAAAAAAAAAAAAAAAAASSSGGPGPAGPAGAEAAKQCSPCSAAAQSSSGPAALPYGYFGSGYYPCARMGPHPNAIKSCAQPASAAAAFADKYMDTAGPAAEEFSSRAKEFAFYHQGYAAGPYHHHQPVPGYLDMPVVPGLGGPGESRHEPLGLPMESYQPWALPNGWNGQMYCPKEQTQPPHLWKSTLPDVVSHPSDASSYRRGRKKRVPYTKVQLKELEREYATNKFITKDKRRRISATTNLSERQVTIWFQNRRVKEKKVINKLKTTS

As for `C[N+](C)(C)CCCC[C@@H]1NC(=O)[C@@H]2C[C@H](C(=O)NCCCCCN)[C@H](c3ccc(O)cc3)N2C1=O`, the composite z-score was 0.941 (inactive) in assay [1] and 0.831 in the assay with XIP peptide (Xip251-270). Besides, the z-score is 0.117 in assay [2], -0.32 (inactive) in assay [3], -0.661 (inactive) in assay [4] and -0.154 (inactive) in assay [5].

Turning to `C=CCOC(=O)[C@H]1[C@@H]2C(=O)O[C@@H](c3ccccc3)[C@@H](c3ccccc3)N2[C@@H](c2ccc(OCCOC(=O)[C@@H]3C[C@@H]4C(=O)N5CCC[C@H]5C(=O)N4[C@@H]3c3cccc(OCCO)c3)cc2)[C@]12C(=O)Nc1ccc(I)cc12`, the composite z-score was 0.108 (inactive) in assay [1] and 0.792 in the assay with XIP peptide (Xip251-270). The z-score in assay [2] was -1.66; in assay [3], 2.03 (inactive); in assay [4] it was 0.351 (inactive); in assay [5], 0.557 (inactive).

With `C[C@H]1C2[C@H](Cc3ccccc3)NC(=O)[C@]23C(=O)NCC(=O)N2CCC[C@H]2C(=O)NC/C=C/CCC/C=C/C3[C@@H]2O[C@]12C` (stereo partly drawn), the composite z-score in assay [1] was -0.416 (inactive); in the assay on XIP peptide (Xip251-270), -0.56. Moreover, the z-score in assay [2] was -1.48; in assay [3], -3.96 (inactive); in assay [4], 0.0614 (inactive); in assay [5], 0.0823 (inactive).

For the compound `[N-]=[N+]=NCc1ccccc1[C@H]1OC(c2ccc(OCCCO)cc2)=N[C@@]1(Cc1ccccc1)C(=O)N1CCCCC1`, the composite z-score in assay [1] was -0.178 (inactive); in the assay with XIP peptide (Xip251-270), 0.625. The z-score in assay [2] is -2.4; in assay [3] it was -4.35 (inactive); in assay [4] it was -0.959 (inactive); in assay [5] it was -1.5 (inactive).

On to `Cc1ccc([C@H]2C(C(=O)O)=CCN2S(=O)(=O)c2ccc(C)cc2)cc1`, for which the results for the composite z-score (in assay [1]; in the assay on XIP peptide (Xip251-270)) were -0.609 (inactive) and 0.66, respectively. For the same compound, the z-score is 0.546 in assay [2], -2.98 (inactive) in assay [3], 0.586 (inactive) in assay [4] and -0.222 (inactive) in assay [5].

For `O=C1OCCC=C[C@H]2OC34C=CCN(Cn5nnc6ccccc65)C(=O)[C@H]3N(CCO)C(=O)[C@@H]4C12` (stereo partly drawn), the figures for the composite z-score (in assay [1]; with XIP peptide (Xip251-270)) were -0.681 (inactive) and -0.552, respectively. Also, the z-score in assay [2] is -0.288; in assay [3], -2.78 (inactive); in assay [4] it was -0.943 (inactive); in assay [5] it was -1.01 (inactive).

For the compound `C=CCC(OC(C)=O)[C@@H]1[C@@H](N(Cc2cc3ccccc3o2)C(=O)Cc2ccc(OC)cc2)c2cc(OCCCO)ccc2N1C(=O)c1ccc2ccccc2c1` (stereo partly drawn), the values for the composite z-score (in assay [1]; in the assay on XIP peptide (Xip251-270)) were 0.0999 (inactive) and 0.167, respectively. The z-score is -2.47 in assay [2], -1.6 (inactive) in assay [3], 0.556 (inactive) in assay [4] and 0.877 (inactive) in assay [5].

As to `CCOC(=O)C1=CC[C@@H](c2ccccc2)N(S(=O)(=O)c2ccc(C)cc2)[C@H]1c1ccc(CC)cc1`, the composite z-score was -0.223 (inactive) in assay [1] and 0.487 in the assay on XIP peptide (Xip251-270). Further, the z-score in assay [2] is -1.89; in assay [3] it was 0.868 (inactive); in assay [4] it was -0.0619 (inactive); in assay [5], -0.606 (inactive).

As to `CN1CCC(CCCO)=CC1c1cccs1` (stereo not drawn), the composite z-score was 0.912 (inactive) in assay [1] and -1 with XIP peptide (Xip251-270). Moreover, the z-score is 0.896 in assay [2], -4.21 (inactive) in assay [3], 1.02 (inactive) in assay [4] and 0.692 (inactive) in assay [5].

For the compound `COC(=O)[C@@]1(Cc2ccccc2)[C@H]2c3cc(C(=O)N(C)C)n(Cc4ccc(OC)c(OC)c4)c3C[C@H]2CN1C(=O)c1ccccc1`, the composite z-score is 0.713 (inactive) in assay [1] and 0.664 in the assay with XIP peptide (Xip251-270). Further, the z-score is -1.44 in assay [2], -4.39 (inactive) in assay [3], 0.639 (inactive) in assay [4] and 0.614 (inactive) in assay [5].

`COc1ccc([Si](C)(C)[C@@H]2[C@@H](CCO)O[C@]3(C(=O)N(Cc4cccc(N5CCOC5=O)c4)c4ccccc43)[C@H]2C)cc1`: the values for the composite z-score (in assay [1]; in the assay on XIP peptide (Xip251-270)) were 0.473 (inactive) and 0.332, respectively. In addition, the z-score in assay [2] was -2.54; in assay [3], -4.2 (inactive); in assay [4], -0.609 (inactive); in assay [5], -0.553 (inactive).

Take `C=C(C)[C@@H]1CC=C(C(O)C2C=CC3C(=O)NC(=O)C3N2Nc2ccc(Cl)cc2Cl)CC1` (stereo partly drawn): the composite z-score is -0.245 (inactive) in assay [1] and 0.468 in the assay with XIP peptide (Xip251-270). In addition, the z-score in assay [2] is -0.52; in assay [3] it was -5.46 (inactive); in assay [4], 0.463 (inactive); in assay [5], 0.154 (inactive).

With `C=CCNC(=O)[C@@H]1[C@H]2C(=O)O[C@H](c3ccccc3)[C@H](c3ccccc3)N2[C@H](c2ccc(OCCO)cc2)[C@@]12C(=O)N(C(=O)OCCOC)c1ccc(C#CCC(C(=O)OC)C(=O)OC)cc12`, the results for the composite z-score (in assay [1]; in the assay with XIP peptide (Xip251-270)) were 1.33 (inactive) and 0.743, respectively. Moreover, the z-score in assay [2] was -2.11; in assay [3], -1.17 (inactive); in assay [4] it was 0.053 (inactive); in assay [5], 0.0115 (inactive).

Turning to `Cc1ccc(S[C@]2(C(=O)O)CC(=O)N(C(C)C)[C@@H]2c2ccc(CO)cc2)cc1`, the composite z-score in assay [1] was 0.402 (inactive); in the assay with XIP peptide (Xip251-270) it was 0.216. For the same compound, the z-score in assay [2] is 0.252; in assay [3] it was -0.292 (inactive); in assay [4] it was -0.696 (inactive); in assay [5], -0.558 (inactive).

Turning to `NCCCCCNC(=O)[C@H]1C[C@H]2C(=O)N3CCC[C@H]3C(=O)N2[C@H]1c1ccc(O)cc1`, the values for the composite z-score (in assay [1]; in the assay with XIP peptide (Xip251-270)) were 0.705 (inactive) and 0.718, respectively. Besides, the z-score in assay [2] is -0.0006; in assay [3], -2.09 (inactive); in assay [4], -0.15 (inactive); in assay [5] it was -0.265 (inactive).

`CN(C)CCCCCCNC(=O)[C@@H]1C[C@@H]2C(=O)N[C@@H](CCCC[N+](C)(C)C)C(=O)N2[C@@H]1c1ccc(O)cc1`: the composite z-score was 0.759 (inactive) in assay [1] and 0.146 with XIP peptide (Xip251-270). The z-score in assay [2] is 1.99; in assay [3], -1.64 (inactive); in assay [4], 0.702 (inactive); in assay [5], 0.0464 (inactive).

As for `O=C1O[C@H](c2ccccc2)[C@H](c2ccccc2)N2[C@H]1[C@@H](C(=O)N1CCN(c3ncccn3)CC1)[C@]1(C(=O)Nc3ccc(C#CC4=CCCCC4)cc31)[C@H]2c1ccccc1OCCO`, the composite z-score in assay [1] is 0.263 (inactive); in the assay with XIP peptide (Xip251-270) it was 0.938. The z-score in assay [2] was -2.09; in assay [3], 1.87 (inactive); in assay [4] it was 0.28 (inactive); in assay [5], 0.188 (inactive).

Consider `CC(c1ccccc1)C(O)C1C=CC2C(=O)N(C)C(=O)C2N1NC(=O)OC(C)(C)C` (stereo not drawn), for which the composite z-score is 2.04 (inactive) in assay [1] and 0.63 in the assay on XIP peptide (Xip251-270). For the same compound, the z-score in assay [2] is 1.05; in assay [3], -2.6 (inactive); in assay [4] it was -0.129 (inactive); in assay [5] it was -0.0976 (inactive).
